Source: PubChem BioAssay (several laboratories)
Shown are actives, neighbours in structure and some others; about 28% of the full set was active somewhere.
CYP2C19 inhib – human CYP2C19 inhibition | AID 778 | P33261 | CYP2C19 Supersomes, luciferin-H EGE luminescence, 30 min | actives 21% (n = 96,000) | inhibition, % at 5 µM;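 active means CYP2C19 inhibition above a set limit at 5 µM in the primary screen, cut at about 50% in these data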
PLK1 PBD inh – blocks phosphopeptide binding to human Plk1 polo box domain | actives 0.13% (n = 97,000) | P53350 | Plk1 PBD phosphopeptide binding, fluorescence polarization | AID 693 | inhibition, %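 (tested at about 20 µM)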; in the data active means inhibition above about 34%, passing the limit was not always enough
CYP2C9 inh – inhibitors of human CYP2C9. P11712. CYP2C9 Supersomes, luciferin-H conversion, luminescence. inhibition, % at 5 µM. actives 20% (n = 96,000). AID 777;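 active means blocking of liver enzyme CYP2C9 beyond about 50% at 5 µM, limit read from the data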
Target sequence (P11712 whole entry, looked up): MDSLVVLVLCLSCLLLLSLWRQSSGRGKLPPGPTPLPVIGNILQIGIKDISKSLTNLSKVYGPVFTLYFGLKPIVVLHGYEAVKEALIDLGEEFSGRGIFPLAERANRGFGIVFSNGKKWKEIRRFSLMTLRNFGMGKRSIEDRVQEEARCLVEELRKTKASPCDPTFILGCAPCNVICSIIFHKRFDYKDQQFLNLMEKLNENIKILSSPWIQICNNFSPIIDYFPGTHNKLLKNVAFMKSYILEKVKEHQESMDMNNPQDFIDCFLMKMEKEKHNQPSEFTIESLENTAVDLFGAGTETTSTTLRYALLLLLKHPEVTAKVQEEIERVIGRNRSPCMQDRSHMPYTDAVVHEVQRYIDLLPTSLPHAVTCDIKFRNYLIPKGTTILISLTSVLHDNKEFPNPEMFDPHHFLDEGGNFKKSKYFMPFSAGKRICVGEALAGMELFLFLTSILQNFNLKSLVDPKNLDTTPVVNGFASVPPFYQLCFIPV
CYP2C9 act – activators of human CYP2C9 | P11712 | actives 1.4% (n = 96,000) | activation factor at 5 µM | recombinant CYP2C9, luciferin-H conversion, luminescence; active compounds read high; factor 1 = untreated enzyme, 0 = blocked;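 active means activation factor of 2 or more for CYP2C9 at a 5 µM dose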
PLK1 kinase inh – blocks human PLK1 kinase activity | recombinant PLK1 kinase, TR-FRET peptide phosphorylation | inhibition, % at 10 µM | actives 0.53% (n = 97,000);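 active means inhibition of 50% or more in the single-concentration screen; inactive means inhibition below 50%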
CYP2C19 activ – activators of human cytochrome P450 2C19. P33261. recombinant CYP2C19, luciferin-H EGE luminescence; active compounds read high; 0 = fully inhibited enzyme, 1 = untreated enzyme. activation factor at 5 µM. 96,000 tested, under 10 active. AID 1025;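 active means activation factor of at least 2 at 5 µM in the primary screen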
Each line names hits and unclear results; the compound was inactive in the other large screens.

O=C(NCCC1=CCCCC1)NC12CC3CC(CC(C3)C1)C2	none (no result: CYP2C19 inhib, CYP2C9 inh, CYP2C9 act, CYP2C19 activ)
CC(=O)Nc1ccc(S(=O)(=O)NC2=C(N3CCN(c4ccc(F)cc4)CC3)C(=O)c3ccccc3C2=O)cc1	CYP2C9 inh 61
C=CCn1c(SCC(=O)NCc2cccs2)nnc1C1CCCCC1	none (no result: PLK1 PBD inh, PLK1 kinase inh)
O=C(CSc1nnc(Cn2nnc3ccccc32)o1)Nc1ccc(Cl)cc1	none (no result: CYP2C19 inhib, CYP2C9 inh, CYP2C9 act, CYP2C19 activ)
CC(C(=O)NC1CCCC1)N(C(=O)c1snc(C(N)=O)c1N)c1ccc2c(c1)OCCO2 (stereo not given)	CYP2C9 inh 50
COc1ccccc1NC(=O)C1CCCN(S(=O)(=O)c2cnc[nH]2)C1 (stereo not given)	CYP2C19 inhib 61.9, CYP2C9 inh 61.4
Cc1cccc(NC(=O)C23CCC(C)(C2Br)C3(C)C)c1 (stereo not given)	none
O=C(C1CCN(S(=O)(=O)c2ccc(F)cc2)CC1)N1CC=C(c2ccccc2)CC1	none (no result: PLK1 PBD inh, PLK1 kinase inh)
Cc1oc(-c2cccs2)[n+]([O-])c1C	none
COc1ccc(CC(=O)Nc2c3c(nn2-c2cccc(C)c2C)CS(=O)C3)cc1 (stereo not given)	CYP2C19 inhib 94
CC(=O)Nc1ccc(S(=O)(=O)Nc2cccc(N(C)S(C)(=O)=O)c2)cc1	none
O=C(Nc1ccc2oc(-c3ccncc3)nc2c1)c1ccccc1F	CYP2C9 inh 67.5
Cc1ccc(/C=C/C(=O)Nc2ccc([N+](=O)[O-])cc2)o1	none
COc1ccc2[nH]c(=O)c(CN(C3CCCCC3)C(c3nnnn3Cc3ccco3)C(C)C)cc2c1 (stereo not given)	CYP2C19 inhib 60, CYP2C9 inh 95
Cc1cc(NC(=O)CC(CN(C)S(=O)(=O)c2ccccc2)c2ccccc2)no1 (stereo not given)	CYP2C19 inhib 88 (no result: PLK1 PBD inh, PLK1 kinase inh)
CCOc1ccc(S(=O)(=O)Nc2cccc(N(C)S(C)(=O)=O)c2)cc1	CYP2C19 inhib 93
COc1ccc(Cn2nnnc2CN(Cc2cc3cc(C)ccc3[nH]c2=O)C2CCCC2)cc1	none
Cc1ccc(-n2nc(C)c3c2OC(N)=C(C#N)C3c2ccc(F)cc2)cc1 (stereo not given)	none
O=C1c2ccccc2C(Nc2ccc(Cl)cc2)N1CCN1CCOCC1 (stereo not given)	CYP2C19 inhib 75
Cc1nn(C)c(C)c1CN(C)C(=O)CCCC(=O)O	none (no result: CYP2C19 inhib, CYP2C9 inh, CYP2C9 act, CYP2C19 activ)
Nc1ccc2nn(-c3cccc4ccccc34)nc2c1	CYP2C9 inh 51
COC(=O)c1nn(-c2ccc(OC)cc2)c(=O)cc1Oc1cccc(Cl)c1	none
CCCCCCOC1(c2ccccc2)OC(=O)c2ccccc21 (stereo not given)	CYP2C19 inhib 56, CYP2C9 inh 62
CCN(CC)C(=O)CSc1nnc(CCN)o1	CYP2C9 inh 53 (no result: PLK1 PBD inh, PLK1 kinase inh)
CCOc1cc(NC(=S)NCC2CCCO2)c(OCC)cc1NC(=O)c1cccc(C)c1 (stereo not given)	none (no result: CYP2C19 inhib, CYP2C19 activ)
C=CCn1c(SCc2nc(N)nc(N3CCCCC3)n2)nnc1-c1ccco1	CYP2C19 inhib 59
Cc1ccc(-n2c(C)cc(/C=N/NC(=O)c3ccc(CN4CCOCC4)cc3)c2C)cc1	none
O=C(COc1ccc(Cl)cc1Cl)N1CCCCCC1	none (no result: PLK1 PBD inh, PLK1 kinase inh)
Cc1cnn(C(=S)NCC2CCCO2)c1 (stereo not given)	CYP2C19 inhib 56 (no result: PLK1 PBD inh, PLK1 kinase inh)
CCOP(=O)(c1ccc(N(C)C)cc1)C(O)c1cc(OC)c(OC)c(OC)c1 (stereo not given)	none
COCCNC(=O)CSc1nc2ccc(N3CCOCC3)cc2c(=O)n1CCc1ccccc1	CYP2C19 inhib 61, CYP2C9 inh 64 (no result: PLK1 PBD inh, PLK1 kinase inh)
COC(=O)CC1=C(C(=O)OC)C(c2cccs2)C(C#N)=C(N)O1 (stereo not given)	none
CCCCC(=O)NC1=NC(=O)C(C)(C)S1	none
O=C(NCCCN1CCN(c2ccc(F)cc2)CC1)c1cccc(N2CCCC2=O)c1	CYP2C19 inhib 80
Cc1ccc(C(=O)ON=C2CCN(c3ccc([N+](=O)[O-])cc3)CC2)cc1	none
O=C(CSc1ccccn1)Nc1cccc(NC(=O)CSc2ccccn2)n1	CYP2C9 inh 55
N#CCCCSc1nnc(CSc2nc3ccccc3s2)n1-c1ccccc1	none
CCOC(=O)c1ccccc1NS(=O)(=O)c1ccccc1	CYP2C19 inhib 98.3
Cc1nn(CC(=O)NCCCN2CCOCC2)c(C)c1[N+](=O)[O-]	none
CCS(=O)(=O)N1CCC(C(=O)NCc2cc(OC)ccc2OC)CC1	none
